Experimental data taken from PubChem BioAssay AID1347156 (National Center for Advancing Translational Sciences (NCATS), 2019).
Results filed as inconclusive are left out. Calls of active or inactive are those of the source. Calls follow the shape of the dose curve; as a rule, active = well fitted cell-killing curve with a large enough effect; inconclusive = small, poorly fitted or top-dose-only effect; inactive = flat fitted curve, though single readings scatter.

Assay: DAPI mCherry counterscreen qHTS for Zika virus inhibitors; also: nearly all actives have a fitted effect of over 55% in size
Conditions: Vero cells, DAPI nuclear count cytotoxicity, imaging 48-72 h; series mostly up to 32.6 µM
Description: Assay Submitters (PI): Avindra Nath, Ph.D., National Institute of Neurological Disorders and Stroke (NINDS), Bethesda, MD Radhakrishnan Padmanabhan, Ph.D., Georgetown University (GU), Washington D.C. Zika Virus causes congenital defects, including microcephaly and is associated with Guillain-Barre syndrome, eningoencephalitis and myelitis in infected adult. […] Using a target-based approach, we hope to establish a screening paradigm to uncover novel, cell-active NS2B-NS3 protease (Zika Virus) specific inhibitors from NCATS' collection of small molecules using qHTS. […] Four assay panel was created to identify potential Zika Virus inhibitors. Namely, (1) GU unlinked NS2B-NS3 AMC tagged protease qHTS, (2) GU unlinked NS2B-NS3 Rhodamine tagged protease qHTS, (3) NINDS linked NS2B-NS3 AMC tagged protease qHTS, (4) NINDS linked NS2B-NS3 Rhodamine tagged protease qHTS. Active compounds were re-acquired and re-screened to confirm inhibition. Inhibitors were further screened against various confirmatory and counterscreens in dose response format. […] A DAPI (mCherry counterscreen) which determine Vero cell cytotoxicity was used to exclude false positive compounds. […] Early Translation Branch (ETB) National Center for Advancing Translational Sciences (NCATS), Rockville, MD National Institute of Health (NIH), Bethesda, Maryland
384 well ZIKV-mCherry & mCherry DAPI counterscreen: We have developed a new orthogonal imaging assay in 384-well plate format, which uses recombinant virus ZIKV-mCherry in Vero cells. Briefly, 30 microL of Vero cells derived from a green monkey cell line, were dispensed by Multidrop Dispenser into a clear solid bottom black 384 well plate (ultracarrier, Perkin Elmer LifeSciences) at a concentration of 5,000 cells per well. The plate was incubated overnight in a CO2 incubator at 37 degrees C. Compounds were delivered as a 126 nL DMSO solution by Kalypsys pintool transfer. Following compound transfer, 10 microL of ZIKV-mCherry was added at an MOI of 1 and incubated in a CO2 incubator for 48-72 hrs at 37 degrees C. After sufficient incubation of infected cells in test plates, 8 microL of 32% PFA was dispensed into assay plates to fix cells and incubated for 20 min at room temperature. Plates were washed 3 times with PBS using BioTek EL406 microplate washer/dispenser. After washing, 30 microL of PBS with 0.01% TX-100 containing Hoechst dye was dispensed into the each well of the plates for nuclear staining. 384-well plates were imaged on an automated, widefield high content imager (INCell 2200, GE Healthcare) using a 10x/0.45 NA lens and standard DAPI (nuclear stain) and mCherry (cy5) excitation and emission filters. The TIFFs were quantitated using the canned Multi Target Analysis protocol (GE Investigator Workstation software v3.7.2). Briefly, nuclei from the DAPI channel were identified using top hat segmentation and a sensitivity setting of 96 and minimum size area of 35 microm2. A recombinant Zika viral infection was monitored in the Cy5 channel (cells) using a 2 microm collar dilation from the nuclear bitmap. mCherry objects with an average nuclear RFU intensity above 450 (3 stdev above mean negative control wells) were considered "mcherry positive" and data was analyzed by percent infection rate.
% is scaled to controls: 0 for no effect and ±100 for the full control effect; potency is read from the fitted curve at half-maximal effect.

| SMILES | Potency |
| --- | --- |
| CNc1ccc2oc(C[C@@H]3OC4(CC[C@@H]3C)O[C@H]([C@@H](C)C(=O)c3ccc[nH]3)[C@H](C)C[C@H]4C)nc2c1C(=O)O (stereo partly drawn) | 1 µM (active) |
| O=C1OC(c2ccc(O)c(S(=O)(=O)O)c2)(c2ccc(O)c(S(=O)(=O)O)c2)c2c(Br)c(Br)c(Br)c(Br)c21 | inactive |
| CN(C)[C@@H]1C(=O)C(C(N)=O)=C(O)[C@@]2(O)C(=O)C3=C(O)c4c(O)cccc4[C@@](C)(O)[C@H]3[C@H](O)[C@@H]12 | inactive |
| CC(C)=CCC[C@]1(C)C=Cc2c(O)c3c(c(CC=C(C)C)c2O1)O[C@]12C(=C[C@@H]4CC1C(C)(C)O[C@@]2(C/C=C(/C)C(=O)O)C4=O)C3=O | 1.12 µM [infected with Zika reporter virus, MOI 1] (active) |
| O=c1c(O)c(-c2ccc(O)c(O)c2)oc2c(O)c(O)cc(O)c12 | inactive |
| Cc1cc(SCc2sc(-c3ccc(C(F)(F)F)c(F)c3)nc2C)ccc1OCC(=O)O | 14.1 µM (active) |
| O=C(O)C(=O)c1cn(Cc2ccccc2)c2ccc(-c3ccc(OC(F)(F)F)cc3)cc12 | 28.2 µM (active) |
| CC(=O)c1c(O)c(C)c(O)c(Cc2c(O)c3c(c(C(=O)/C=C/c4ccccc4)c2O)OC(C)(C)C=C3)c1O | 14.1 µM (active) |
| N[C@@H](Cc1ccc(Oc2cc(I)c(O)c(I)c2)c(I)c1)C(=O)O | inactive |
| O=C(Nc1ccc(Br)cc1)c1cc(Br)cc(Br)c1O | 8.91 µM (active) |
| O=c1c(C2CC(c3ccc(-c4ccc(Br)cc4)cc3)Cc3ccccc32)c(O)sc2ccccc12 (stereo not drawn) | 8.91 µM (active) |
| CCCCCOc1cc2c(cc1-c1cc(/C=C/C(=O)O)ccc1O)C(C)(C)CCC2(C)C | 15.8 µM (active) |
| O=C1C(I)=CC(=C(c2cc(I)c(O)c(I)c2)c2ccccc2C(=O)O)C=C1I | 25.1 µM (active) |
| CC1=C(O)C(=O)C=C2C1=CC=C1[C@@]2(C)CC[C@@]2(C)[C@@H]3C[C@](C)(C(=O)O)CC[C@]3(C)CC[C@]12C | 1.12 µM (active) |
| O=c1oc2ccccc2c(O)c1C(CC(O)c1ccc(-c2ccc(Br)cc2)cc1)c1ccccc1 (stereo not drawn) | 15.8 µM (active) |
| C[C@H]1[C@H]2Cc3ccc(O)cc3[C@]1(C)CCN2CCc1ccccc1 | 22.4 µM (active) |
| O=C(O)c1cc(Oc2ccc(C(F)(F)F)cc2Cl)ccc1[N+](=O)[O-] | inactive |
| CC(C)=CCCC1(C)C=Cc2c(O)c3c(c(CC=C(C)C)c2O1)OC12C(=CC4CC1C(C)(C)OC2(C/C=C(/C)C(=O)O)C4O)C3=O (stereo not drawn) | 3.16 µM (active) |
